The text below walks through data of PubChem BioAssay (Tox21).

Each structure is given as a SMILES string. Where “and” joins values, the source holds several entries; their conditions need not be identical. Identical values can stand only once. Results filed as inconclusive are left out. Some structures have more than one record in an assay (separate samples or runs), and their calls can disagree. Calls of active or inactive are those of the source. The call rests on the fitted dose curve.
On the % scale 0 is the no-effect control and ±100 the full control effect; potency means the concentration at half of the fitted maximal effect.

The experiment in a line: qHTS assay for small molecule agonists of the antioxidant response element (ARE) signaling pathway - cell viability counter screen (AID 743203). Further: nearly all actives have a fitted effect of over 55% in size. The following applies: ARE-bla HepG2 viability, CellTiter-Glo luminescence, 16 h; series mostly up to 73.3 µM; viability change, negative = cytotoxic: at the top concentration. The text has this: National Center for Advancing Translational Sciences [NCATS]
NIH Chemical Genomics Center [NCGC]
U.S. Environmental Protection Agency [EPA]
National Institutes of Environmental Health Sciences [NIEHS]
National Toxicology Program [NTP]
U.S. Food and Drug Administration [FDA]
Oxidative stress has been implicated in the pathogenesis of a variety of diseases ranging from cancer to neurodegeneration. The antioxidant response element (ARE) signaling pathway plays an important role in the amelioration of oxidative stress. The CellSensor ARE-bla HepG2 cell line (Invitrogen) can be used for analyzing the Nrf2/antioxidant response signaling pathway. Nrf2 (NF-E2-related factor 2) and Nrf1 are transcription factors that bind to AREs and activate these genes. The CellSensor ARE-bla Hep G2 cell line contains a beta-lactamase reporter gene under control of the Antioxidant Response Element (ARE) stably integrated into HepG2 cells. The activation of the report gene under culture conditions can be detected by fluorescence intensity. This cell line has been used to screen the Tox21 10K compound library to identify agonists that induce oxidative stress. The cytotoxicity of the Tox21 compound library against the ARE-bla cell line was tested in parallel by measuring the cell viability using CellTiter-Glo assay (Promega, Madison, WI) in the same wells.
Tox21 Assay Protocol Summary:
ARE-bla HepG2 cells were dispensed at 2,000 cells/5 ul/well in 1536-well white wall/solid bottom plates using a Multidrop Combi (ThermoFisher Scientific, Waltham, MA) dispenser. After the assay plates were incubated at 37C/5% CO2 for 5 hrs, 23 nL of compounds dissolved in DMSO, positive controls or DMSO only was transferred to the assay plate by a pintool work station (Kalypsys, San Diego, CA). The plates were incubated at 37C/5% CO2 for 16 hrs, followed by addition of 4 ul/well of CellTiter-Glo reagent into the assay plates using a Flying Reagent Dispenser (Aurora Discovery, San Diego, CA). After 30 min incubation at room temperature, the luminescence intensity in the assay plates was measured using a ViewLux (PerkinElmer, Shelton, CT) plate reader.
As to `O=C1CC2(CCCC2)CC(=O)N1CCCCN1CCN(c2ncccn2)CC1`, the Potency result is “inactive”. As for `c1cnc2cc3c(cc2n1)C1CNCC3C1`, the “viability change, negative = cytotoxic” value was 0.615% (inactive). On the same count and under the same terms, next, `C1COC(NC(C2CC2)C2CC2)=N1`: 5.61% (inactive).

Consider `Nc1nc(=S)c2[nH]cnc2[nH]1`, for which the Potency is 3.86 µM (active). On the same count and under the same terms, next, `CC(C)(C)c1ccc(O)c(C(C)(C)C)c1`: 61.1 µM (active). With `CCCNC(C)C(=O)Nc1ccccc1C` (stereo not given), the “viability change, negative = cytotoxic” value was 0.811% (inactive). Same read-out and setting: then `Cc1scc2c1N(C(=O)CN1CCN(C)CC1)c1ccccc1NC2=O`, with 0.389% (inactive). The same measure, in the same setting: then `CC(C)(C)c1ccccc1`, with 5.29% (inactive); and `NC(N)=NC(=O)Cc1c(Cl)cccc1Cl`, with -18.2% (inactive). In the case of `CCCCC(CC)COC(=O)CC(C(=O)OCC(CC)CCCC)S(=O)(=O)O` (stereo not given), the Potency is 58.8 µM (active) and 54.5 µM (active). Turning to `C[N+]1([O-])CCOCC1`, the “viability change, negative = cytotoxic” value was 12.3% (inactive). Turning to `Nc1ccc(O)cc1`, the Potency is 12.7 µM (active) and inactive. Turning to `COc1cc(C(=S)N2CCOCC2)ccc1O`, the “viability change, negative = cytotoxic” value was -7.01% (inactive).

For the compound `CCCCCCCCCCCCCC[P+](CCCC)(CCCC)CCCC`, the Potency is 15.3 µM (active) and 10.9 µM (active). Same read-out and setting: then `CCC(C)(C)C(=O)O[C@H]1C[C@@H](C)C=C2C=C[C@H](C)[C@H](CC[C@@H]3C[C@@H](O)CC(=O)O3)[C@H]21`, with “inactive”. On the same count and under the same terms, next, `CCCCOCCOC(=O)c1ccccc1C(=O)OCCOCCCC`: “inactive”.

For the compound `Cc1c(O)cccc1C(=O)N[C@@H](CSc1ccccc1)[C@H](O)CN1C[C@H]2CCCC[C@H]2C[C@H]1C(=O)NC(C)(C)C`, the Potency was 15 µM (active) and 26.6 µM (active). Still for that read-out and setting: next, `NCCO`: “inactive”. Consider `CNC1(C)C2CCC(C2)C1(C)C` (stereo not given), for which the “viability change, negative = cytotoxic” value was 4.49% (inactive). As to `Cc1ccnc2c1NC(=O)c1cccnc1N2C1CC1`, the Potency result is “inactive”. Still for that read-out and setting: next, `CC(=O)OCCOCCOCCOC(C)=O`: “inactive”. As for `CC(C)CCOCc1ccccc1`, the “viability change, negative = cytotoxic” value is -2.1% (inactive).

Take `CCOc1ccccc1C(N)=O`: the Potency result was “inactive”.

In the case of `O`, the Potency entry was “inactive”. Still for that read-out and setting: next, `Cc1cc(C2(c3cc(C)c(O)cc3C)OS(=O)(=O)c3ccccc32)c(C)cc1O`: “inactive”.

Take `CC(=O)Nc1ccc(C(=O)CCl)cc1`: the Potency result is “inactive and 19.3 µM (active)”. For the compound `CC1COC(=O)O1` (stereo not given), the Potency entry was “inactive”.

Consider `CO[Si](OC)(OC)c1ccccc1`, for which the “viability change, negative = cytotoxic” value was 0.966% (inactive). As for `O=c1n(CC2CO2)c(=O)n(CC2CO2)c(=O)n1CC1CO1` (stereo not given), the Potency result was “inactive”.

With `CCc1cc(C(C)(C)C)c(O)c(C(C)(C)C)c1`, the Potency entry is “inactive”. Take `CC[C@H]1CN2CCc3cc(OC)c(OC)cc3[C@@H]2C[C@@H]1C[C@H]1NCCc2cc(OC)c(OC)cc21`: the Potency was 24.4 µM (active). As for `Cc1cc(C(C)(C)C)c(O)c(C(C)(C)C)c1`, the Potency result is “inactive”. On the same count and under the same terms, then `CCCN[C@H]1CCc2nc(N)sc2C1`, with “inactive”; and `CCCCCCCCCCCCc1ccccc1O`, with 60.3 µM (active) and 43.3 µM (active); and `CN(C)c1ccc(C(=C2C=CC(=[N+](C)C)C=C2)c2ccccc2)cc1`, with 545 nM (active) and 2.98 µM (active). As for `CC1COc2c(N3CCN(C)CC3)c(F)cc3c(=O)c(C(=O)O)cn1c23` (stereo not given), the “viability change, negative = cytotoxic” value is 18.2% (inactive). Turning to `COc1nc(C)nc(Cl)c1NC1=NCCN1`, the “viability change, negative = cytotoxic” value is -2.17% (inactive). The same measure, in the same setting: then `CC(=O)OCC1=C(C(=O)O)N2C(=O)[C@@H](NC(=O)Cc3cccs3)[C@H]2SC1`, with 23.3% (inactive). Still for that read-out and setting: next, `CCCCCCCCCCCCCCCCCl`: 12.7% [at 34.3 µM] (inactive); `CC(=O)CC(=O)Nc1ccc2[nH]c(=O)[nH]c2c1`: -21.2% (inactive).
